Where “and” joins values, the source holds several entries; their conditions need not be identical. Equal values may be shown once. The whole screen tested about 340,000 compounds, of which about 1,000 (0.29%) were called active. These entries were drawn from the full list. Measured potencies and affinities stand elsewhere. A number with no mark means an inactive call. No stated cut-off is given here; in the data, inconclusive means inhibition above about 27% without an active follow-up result; inactive means below that.
Test: NS1A inhibition, H1N1 influenza, cell based functional assay (AID 504329)
Conditions: percent inhibition, at 12.5 µM, stronger effect = higher value

Structure (SMILES) | inhibition
CCOc1cccc(C2C(C(=O)c3ccc(C)o3)=C(O)C(=O)N2c2nnc(C)s2)c1 (centres undefined) | 3.08%
CC1(c2ccccc2)NC(=O)N(NC(=O)COC(=O)c2cc(Br)ccc2O)C1=O (centres undefined) | -5.16%
O=C(NCCN1CCCCC1)c1ccc(Cl)nc1Cl | -3.64%
Cc1ccc(S(=O)(=O)Nc2cc(Cl)c(O)cc2C)cc1 | 6.58%
Cc1ccc(S(=O)(=O)Nc2ccc(O)c3cccnc23)cc1 | -4.48%
Cc1ccc(S(=O)(=O)Nc2cccc3ncccc23)cc1 | -4.33%
Cc1ccc(S(=O)(=O)Nc2cccc3cccnc23)cc1 | -11%
Cc1nn(-c2ccccc2)c(C)c1/C=C/C(=O)OCC(=O)Nc1ncc(Cl)cc1Cl | -0.68%
CCc1ccc2[nH]c(C)c(CN3CCCCCC3)c(=O)c2c1 | 6.48%
Cc1cc(NC(=O)CSc2nnc(-c3ccccc3)o2)no1 | 14%
Cc1ccc(NC(=O)CSc2nnc(-c3ccco3)o2)cc1 | 5.76%
O=C(O)c1ccc(N(c2ccccc2)c2ccccc2)cc1 | -2.79%
Nc1ccc(-c2ccccc2)cc1 | -0.13%
Cc1ccc(C(=O)Nc2ccc(N3CCN(C(=O)c4ccco4)CC3)cc2)cc1 | -1.89%
S=C1NC2(CCCCCC2)N=C1c1ccccc1 | 6.12%
S=C1NC2(CCCCC2)N=C1c1ccccc1 | -4.42%
CC(=O)Nc1nonc1-c1nc2ccccc2n1CC1CC1 | 6.72%
O=C(CSc1nnc(SCc2ccc(Cl)cc2)s1)N/N=C/c1ccc(C(=O)O)cc1 | -0.08%
CC1CCN(S(=O)(=O)c2ccc3c(c2)N(CC(=O)N(C)Cc2ccco2)C(=O)CO3)CC1 | 3.45%
CCCOc1cccc(-c2nn(-c3ccccc3)cc2/C=C(\C#N)C(=O)NCCCn2ccnc2)c1 | 1.02%
CCOc1cccc(-c2nn(-c3ccccc3)cc2/C=C(/C#N)C(=O)NCCCn2ccnc2)c1 | 6.31%
O=C(NCCCn1ccnc1)c1cn(-c2ccccc2)nc1-c1ccc(F)cc1 | 6.07%
N#C/C(=C/c1cn(-c2ccccc2)nc1-c1cccc(OCc2ccccc2)c1)C(=O)NCCCn1ccnc1 | -3.98%
CC(C)C(=O)Nc1cccc(C(=O)Nc2cc([N+](=O)[O-])ccc2F)c1 | -8.76%

Structure (SMILES) | inhibition
COc1ccc(C(=O)O/N=C(\N)c2ccc(Cl)cc2)cc1 | 2.64%
CN1CCCN(C(=O)CNC(=O)c2ccccc2F)CC1 | -1.28%
Cc1c(C(C)(C)C)sc(=NC(=O)c2ccccc2O)n1C | -24.8%
Nc1[nH]c(N=NC(=O)c2ccccc2)c2ccccc12 | 19%
CC(=O)N=Nc1[nH]c(N)c2ccccc12 | -6.73%
Nc1[nH]c(N=NC(=O)c2ccc(Cl)cc2)c2ccccc12 | 10.9%
Nc1[nH]c(N=NC(=O)c2ccc(F)cc2)c2ccccc12 | 12.2%
Cc1ccc(N2CC(C(=O)Nc3nc4ccc(S(C)(=O)=O)cc4s3)CC2=O)cc1 (centres undefined) | -4%
COc1cc(C(=O)NCc2ccccc2)ccc1OC(F)F | 2.29%
Cc1ccc(NC2=CC(=O)C(=O)c3ccccc32)c(C)c1 | -11%
Cc1ccc(NC2=C/C(=N/S(=O)(=O)c3cccs3)c3ccccc3C2=O)cc1 | 2.95%
Cc1ccc(S(=O)(=O)/N=C2\C=C(NS(=O)(=O)c3ccccc3)C(=O)c3ccccc32)c(C)c1 | 10.6%
Cc1ccc(NC2=C/C(=N/S(=O)(=O)c3cccs3)c3ccccc3C2=O)cc1C | -0.69%
O=C1C=C(Nc2ccccc2)c2ccccc2C1=O | -0.21%
Cc1cccc(NC2=C/C(=N/S(=O)(=O)c3cccs3)c3ccccc3C2=O)c1 | 22.8%
O=S(=O)(/N=C(/Nc1ccccc1)c1ccccc1)c1cccs1 | -0.58%
O=C1C=C(Nc2ccc(O)cc2)C(=O)c2ccccc21 | 24.1%
O=C(C1CC(=O)N(c2ccc(F)cc2)C1)N1CCC(c2nc3ccccc3[nH]2)CC1 (centres undefined) | -1.46%
COc1ccc(-c2cc(C(=O)Nc3ccc(F)cc3F)no2)cc1 | -13.1%
CC(C)n1nnnc1SCC(=O)NNC(=O)C1CCCCC1 | -0.25%
COC(=O)[C@@H]1C[C@@]2(O)[C@@H](O)[C@@H](O)[C@@H](O)C[C@H]2N1CC1CCCCC1 | -4.19%
CCCCn1c(N)c(N(C(=O)CSc2nnnn2-c2ccccc2C)C2CCCC2)c(=O)[nH]c1=O | -10.4%
CC1CC(C)CN(C(=O)COc2ccc([N+](=O)[O-])cc2Cl)C1 (centres undefined) | 0.5%
CSCCC(NC(=O)c1ccccc1)C(=O)OCC(=O)Nc1ccc(C)c(Cl)c1 (centres undefined) | 0.6%

Structure (SMILES) | inhibition
COc1ccc(OCc2nnc(SCC(N)=O)n2-c2ccccc2OC)cc1 | -0.95%
O=[N+]([O-])c1cc2c(cc1CN1CCN(c3ccccc3)CC1)OCO2 | 1.15%
c1ccc(N2CCN(Cc3ccnc4ccccc34)CC2)cc1 | -0.44%
Oc1ccc2ccccc2c1CN1CCN(c2ccccc2)CC1 | 0.87%
O=[N+]([O-])c1cc(Cl)c(O)c2ncccc12 | -6.45%
O=S(=O)(c1ccc(Cl)cc1)N1CCN(Cc2ccc(O)c3ncccc23)CC1 | 19.8%
Oc1ccc(COCc2ccccc2)c2cccnc12 | 22.4%
COc1ccc(C2C(C(=O)Nc3cc(C)on3)c3ccccc3C(=O)N2C)cc1 (centres undefined) | 7.42%
CCCCNS(=O)(=O)c1cc(-c2nn(C)c(=O)c3ccccc23)ccc1C | -6.29%
CC(=O)N1N=C(c2ccc(Br)cc2)OC12CCCC2 | -0.33%
C=CCSc1nc(N)c(C(=O)Nc2ccccc2OC)cc1C(=O)Nc1ccccc1 | 6.7%
COc1ccccc1NC(=O)c1c(N=Cc2c(O)ccc3ccccc23)cnn1C | 15.2%
Cc1cc(OCC(=O)OCC(=O)N2CCc3ccccc3C2)ccc1Cl | -4.55%
Cc1ccc(NN=C2C(=O)OC(C)(C)OC2=O)c(C)c1 | -14.3%
Cc1ccc(C2Nc3ccccc3NC3=C2C(=O)CC(C)(C)C3)c(O)c1 (centres undefined) | -4.27%
O=C(c1ccccc1F)N1CCN(C(=O)C(c2ccccc2)c2ccccc2)CC1 | 6.85%
O=c1ccc(Cl)nn1-c1ccccc1 | -0.77%
CSCCC(NC(=O)COc1ccccc1)C(=O)N1CCCCC1 (centres undefined) | 0.87%
CC(=O)c1ccc(S(=O)(=O)NCCCC(=O)N(C)Cc2ccc3c(c2)OCO3)cc1 | -23.5%
CCOC(=O)C(=O)Nc1cc(C)nn1-c1nc2ccccc2[nH]1 | 11.3%
Cc1cc(NC(=O)CC#N)n(-c2nc3ccccc3[nH]2)n1 | -16.5%
CCCOc1ccc(C(C)=O)cc1CSc1nc(O)cc(=O)[nH]1 | 4.86%
COc1ccc(C(=O)NCC(=O)N2CCN(C(=O)c3ccco3)CC2)cc1 | -3.4%
O=C(COc1c(Br)cc(Br)cc1Br)N/N=C/c1ccco1 | -0.44%

Structure (SMILES) | inhibition
CN(C)CCCNC(=O)c1ccc(-c2ccccc2)cc1 | -6.67%
COc1cc(NCc2ccccc2O)c2ncccc2c1 | -8.87%
CN(C)CCCNC(=O)c1ccccn1 | -2.43%
CN(C)CCCNc1c2ccccc2nc2ccccc12 | -0.82%
CC(C)C(=O)N1CCC(n2nccc2NC(=O)CCOc2ccccc2)CC1 | 0.18%
COc1ccc(/C=N/NC(=O)CN2CCS(=O)(=O)CC2)cc1 | -0.94%
CCOC(=O)c1[nH]c2c(c1-c1ccccc1)C(=O)CC(c1ccc(OC)c(OC)c1)C2 (centres undefined) | 8.75%
O=C(NC(Cc1ccccc1)C(=O)O)/C(=C/c1ccccc1)NC(=O)c1ccc(Br)o1 (centres undefined) | 3.22%
CCCCCn1c(=NC(=O)c2cccnc2)c(C#N)cc2c(=O)n3cccc(C)c3nc21 | -3.21%
O=C(COC(=O)c1cccc(S(=O)(=O)NCc2ccccc2)c1)c1ccccc1 | 3.76%
O=C(NCC(c1cccs1)N1CCOCC1)c1ccc(Cl)c(S(=O)(=O)N2CCOCC2)c1 (centres undefined) | -3.43%
Nc1nonc1-n1nnc(C(=O)N/N=C/c2ccccc2Br)c1CN1CCCC1 | 1.45%
CC1CCN(Cc2c(C(=O)N/N=C/c3ccccc3O)nnn2-c2nonc2N)CC1 | -0.06%
O=C(CN1C(=O)c2cccc3cccc1c23)NCC1CCCO1 (centres undefined) | 7.9%
Cc1[nH]c(=O)c(C#N)c(C)c1CSc1ncccn1 | -0.63%
CN(C)c1ccc(NC(=S)c2ccc3ccccc3n2)cc1 | 5.3%
S=C(Nc1ccccc1)c1ccccn1 | 3.81%
Cc1cc(C)c2oc(C(=O)N(Cc3ccccc3)C3CCS(=O)(=O)C3)cc(=O)c2c1 (centres undefined) | -2.06%
CC1(C)SC2c3ccccc3C(=O)N2C1C(=O)O (centres undefined) | -0.07%
CC1(C)S[C@@H]2[C@H](NC(=O)Cc3ccccc3)C(=O)N2[C@H]1C(=O)O | -10.5% and 1.49%
CC(C)C[C@H]1COCCS(=O)(=O)N1Cc1cccc(C(F)(F)F)c1 | -20%
O=C(NC1CCCCC1)C1CCN(c2nnnn2-c2ccccc2)CC1 | -1.63%
